Reference: PubChem BioAssay (NCATS)
More than one record can exist for a structure, and the calls need not agree. Active and inactive are the calls of the source. Where a call stands in place of a potency, no number is given. Calls follow the shape of the dose curve; as a rule, active = well fitted inhibition curve with a large enough effect; inconclusive = small, poorly fitted or top-dose-only effect; inactive = no such curve, though single readings can be large or run the other way.
Potency is read from the fitted curve at half-maximal effect.

Assay: qHTS assay for measurement of the activity of small molecule inhibitors on Zika virus induced Caspase-3 activity in human astrocytoma cells (AID 1224859)
Settings: SNB-19 ZIKV-induced caspase-3/7, luminescence, 6 h; series mostly up to 45.7 µM
Text: National Center for Advancing Translational Sciences [NCATS]
Johns Hopkins University School of Medicine
Increase in the Caspase-3 activity indicates an activation of apoptosis cell death pathway caused by Zika virus infection in certain types of neuronal cells including human neural progenitor cells (hNPCs), astrocytes, and astrocytoma cell line (SNB-19). This cell-based caspase-3 activity assay measures the increased caspase-3 activity in the astrocytoma cell line (SNB-19) after a 6-hour Zika virus infection with a luminescence readout. A decrease in the luminescence signal in this assay by small molecule treatment indicates an inhibitory effect of that small molecule on the Zika virus induced caspase-3 activity that may correlate with its effect on reduction of Zika virus caused cell death.
The medium for SNB-19 cells is composed of RPMI 1640 (ATCC, Cat.# 30-2001), 10% fetal bovine serum (FBS) (GE healthcare Life Sciences, Cat.# SH30071.03), and 1% Pen/Strep (Gibco, Cat.# 15140-122). A Caspase-Glo 3/7 assay kit (catalog number G8092; Promega, Madison, WI) was used to detect caspase-3 activity induced by Zika virus infection in human cells. The reagent mixture was reconstituted as described in the protocol from the manufacturer. Polystyrene tissue culture treated and PDL coated white plates were obtained from Greiner Bio-One (Monroe, NC). Cells were seeded in 384- or 1536-well assay plates and cultured at 37 C with 5% CO2 for 16 to 20 hours. The typical cell seeding density in the 1536-well plate assay is 250 cells/well in 3ul medium for SNB-19 cells in tissue culture treated plates. Compounds were added to cells and incubated for one hour before addition of ZIKV solution to cells (2 FFU/cell). After incubation at 37 C with 5% CO2 for 6 hours, the reagent mixture of Caspase-Glo 3/7 assay kit was added to each well, followed by incubation at room temperature for 30 minutes. The luminescence intensity of the assay plates was measured using a ViewLux plate reader (PerkinElmer). Data were normalized by using the cell-containing wells without ZIKV as a negative control (0% induction of caspase 3/7 activity) and wells containing ZIKV infected cells (Caspase-3 activity induced) as a positive control (100% induction of caspase 3 activity). The percentage inhibitions of the increased Caspase-3 activity by small molecule inhibitors were then calculated.
For `CN1CCN(c2c(F)cc3c(=O)c(C(=O)O)cn(CCF)c3c2F)CC1`, the Potency was “inactive”. With `CCc1cc(C(N)=S)ccn1` the Potency was “inactive”. For `N=C(N)c1ccc(OCCCCCOc2ccc(C(=N)N)cc2)cc1`, the Potency was “inactive”. In the case of `COC(=O)Nc1nc2ccc(S(=O)c3ccccc3)cc2[nH]1` (stereo not given), the Potency is reported as “inactive”. With `Cc1nnc(C(=O)NC(C)(C)c2nc(C(=O)NCc3ccc(F)cc3)c(O)c(=O)n2C)o1` the Potency was “inactive”. In the case of `C[C@@H]1CN(c2c(F)c(N)c3c(=O)c(C(=O)O)cn(C4CC4)c3c2F)C[C@H](C)N1`, the Potency is reported as “inactive”. In the case of `OC(Cn1cncn1)(Cn1cncn1)c1ccc(F)cc1F`, the Potency is reported as “inactive”. For `CCN(C)C(=O)Oc1cccc([C@H](C)N(C)C)c1`, the Potency was “inactive”. In the case of `CCCCS(=N)(=O)CCC(N)C(=O)O` (stereo not given), the Potency is reported as “inactive”. In the case of `CC(=O)[C@H]1CC[C@H]2[C@@H]3CCC4=CC(=O)CC[C@]4(C)[C@H]3CC[C@]12C`, the Potency is reported as “inactive”. For `CC(N)C12CC3CC(CC(C3)C1)C2` (stereo not given), the Potency was “inactive”. With `CO[C@@H]1[C@@H](OC(N)=O)[C@@H](O)[C@H](Oc2ccc3c(O)c(NC(=O)c4ccc(O)c(CC=C(C)C)c4)c(=O)oc3c2C)OC1(C)C` the Potency was “inactive”. For `CC1=C(C(=O)O)N2C(=O)[C@@H](NC(=O)C(N)c3ccccc3)[C@H]2SC1` (stereo not given in full), the Potency was “inactive”. For `CCCCc1oc2ccc(NS(C)(=O)=O)cc2c1C(=O)c1ccc(OCCCN(CCCC)CCCC)cc1`, the Potency was “inactive”. In the case of `C1CCC(C(CC2CCCCN2)C2CCCCC2)CC1` (stereo not given), the Potency is reported as “inactive”. With `Cc1ccnc2c1NC(=O)c1cccnc1N2C1CC1` the Potency was “inactive”. With `O=NN(CCCl)C(=O)NC1CCCCC1` the Potency was “inactive”. With `O=C(O)CCn1c2c(c3ccccc31)C[C@H](NS(=O)(=O)c1ccc(F)cc1)CC2` the Potency was “inactive”. For `COc1nc(N)nc2c1ncn2[C@@H]1O[C@H](CO)[C@@H](O)[C@@H]1O`, the Potency was “inactive”. In the case of `NC(N)=NC(N)=NCCc1ccccc1`, the Potency is reported as “inactive”. For `CNC1CCCN(c2c(F)cc3c(=O)c(C(=O)O)cn(C4CC4)c3c2OC)C1` (stereo not given), the Potency was “inactive”. With `CCN(CC)CCn1c(=O)c(Cc2ccc(OC)cc2)nc2ccccc21` the Potency was “inactive”. In the case of `CC(C)C[C@H](NC(=O)[C@H](CCc1ccccc1)NC(=O)CN1CCOCC1)C(=O)N[C@@H](Cc1ccccc1)C(=O)N[C@@H](CC(C)C)C(=O)[C@@]1(C)CO1`, the Potency is reported as “inactive”. In the case of `Cc1nnc(NS(=O)(=O)c2ccc(N)cc2)s1`, the Potency is reported as “inactive”. For `CC(C)NCC(O)c1ccc(NS(C)(=O)=O)cc1` (stereo not given), the Potency was “inactive”. With `CCOC(=O)c1ccc(C#Cc2ccc3c(c2)C(C)(C)CCS3)nc1` the Potency was “inactive”. For `COc1cnc(NS(=O)(=O)c2ccc(N)cc2)nc1`, the Potency was “inactive”. For `CCC(C)(C)c1ccc(CC(C)CN2C[C@@H](C)O[C@@H](C)C2)cc1` (stereo not given in full), the Potency was “inactive”. In the case of `Cc1cc(NS(=O)(=O)c2ccc(N)cc2)no1`, the Potency is reported as “inactive”. In the case of `CCN(CC)CC#CCOC(=O)C(O)(c1ccccc1)C1CCCCC1` (stereo not given), the Potency is reported as “inactive”. With `O=C(N[C@H](CO)[C@H](O)c1ccc([N+](=O)[O-])cc1)C(Cl)Cl` the Potency was “inactive”. With `C#CCN[C@@H]1CCc2ccccc21` the Potency was “inactive”. With `COc1cc2ncnc(Nc3cccc(Cl)c3)c2cc1OC` the Potency was “inactive”. For `O=C(O)c1cccnc1`, the Potency was “inactive”. In the case of `COC(=O)Nc1nc2ccc(C(=O)c3ccccc3)cc2[nH]1`, the Potency is reported as “inactive”. With `CC(=O)Oc1ccccc1C(=O)Nc1ncc([N+](=O)[O-])s1` the Potency was 1.71 µM (active) and inactive. In the case of `CC(C)C1CCC(C(=O)N[C@H](Cc2ccccc2)C(=O)O)CC1` (stereo not given in full), the Potency is reported as “inactive”. In the case of `O=c1oc2c(O)c(O)cc3c(=O)oc4c(O)c(O)cc1c4c23`, the Potency is reported as “inactive”. For `Cn1nnc2c(C(N)=O)ncn2c1=O`, the Potency was “inactive”. With `CC(=O)[C@H]1CC[C@H]2[C@@H]3CC=C4C[C@@H](O)CC[C@]4(C)[C@H]3CC[C@]12C` the Potency was “inactive”.
